# Results filed as inconclusive are left out. Entries that show only a call come without a potency. Calls of active or inactive are those of the source. Calls follow the shape of the dose curve; as a rule, active = well fitted activation curve with a large enough effect; inconclusive = small, poorly fitted or top-dose-only effect; inactive = flat fitted curve, though single readings scatter.
# Experiment: Primary redox qHTS assay for identification of artifact compounds. (AID 1845223)
# Conditions: Amplex Red/HRP redox cycling with DTT, fluorescence; series mostly up to 53.8 µM
# Summary of the method: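 Redox-cycling detection via DTT (250 uM final) oxidation coupled to Amplex Red (25 uM)/HRP (250 mU/mL) in HBSS. 15 min preincubation plus 30 min after DTT, room temperature. Ex/Em 525/598 nm; 4-parameter Hill fit against DMSO and 10 uM DA3003.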
Structure (SMILES),Potency,redox activity (% of DA3003)
CCn1c(=O)c(-c2ccc(Cl)cc2Cl)cc2cnc(Nc3ccc(N4CCNCC4)c(F)c3)nc21,inactive,
CCOc1ccc(-n2c([C@@H](C)N(Cc3cccnc3)C(=O)Cc3ccc(OC(F)(F)F)cc3)nc3ncccc3c2=O)cc1,inactive,
CNc1nc(Nc2ccc(C(=O)N3CCOCC3)cc2OC)nc2[nH]cc(Cl)c12,inactive,
COc1ccccc1-c1ccc(-c2cn(C(=O)N3CCCCC3Cc3ccccc3)nn2)cc1 (stereo not given),inactive,
C=C1C(=O)O[C@@H]2C3C(=C(C)[C@@H](O)[C@@H](OC(=O)/C(=C/C)COC(C)=O)[C@@H]12)C(=O)[C@H]1O[C@@]31C (stereo not given in full),inactive,
COc1ccccc1C(=O)Nc1cc2c(cc1N1CCCC1)n(C)c(=O)n2C,inactive,
Cc1cc(C(=O)Nc2cc(Nc3ccc4c(/C=C/c5ccccn5)n[nH]c4c3)ccc2F)n(C)n1,inactive,
N#Cc1ccc(COc2ccc(-c3cccc4nc(NC(=O)C5CC5)nn34)cc2)cn1,inactive,
C=C1C(=O)O[C@@H]2C(OC(=O)/C(C)=C\C)/C(C)=C\C(=O)/C=C(\C)C[C@H](O)[C@@H]12 (stereo not given in full),inactive,
CCOC(=O)c1csc(Nc2ccc(Cl)cc2)n1,inactive,
CNc1nc(NCc2ccc(NS(C)(=O)=O)cc2Cl)cc(-c2ccccn2)n1,inactive,
CC(=O)O[C@H]1CC2C(COC(=O)CC(C)C)=CO[C@@H](OC(=O)CC(C)C)C2[C@]12CO2 (stereo not given in full),inactive,
CCCN(CCc1ccsc1)C1CCc2c(O)cccc2C1 (stereo not given),inactive,
O=C(Nc1ccc(Cl)cc1)Nc1cccc(-c2cccc(N3CCCC3)n2)c1,inactive,
O=C(O)C1=CO[C@@H](O[C@@H]2O[C@H](CO)[C@@H](O)[C@H](O)[C@H]2O)[C@@H]2C(CO)=CC[C@H]12,inactive,
C/C=C(\C)C(=O)O[C@H]1C=C(CO)C(=O)[C@H](OC(C)=O)[C@H]1C(C)C,inactive,
Cc1ccc(O)cc1Nc1ccnc(Nc2cccc(C(N)=O)c2)n1,inactive,
COc1cc2ncnc(Nc3ccc(F)c(Cl)c3)c2cc1O,inactive,

Structure (SMILES),Potency,redox activity (% of DA3003)
COC1CCN(c2cccc(-c3cc(NC(C)=O)nc(-n4nc(C)cc4C)n3)n2)CC1,inactive,
C[C@@H]1CC[C@@]23CC[C@]4(C)[C@@](C=CC5[C@@]6(C)CC[C@H](O)C(C)(C)C6CC[C@]54C)(OC2=O)C3[C@H]1C (stereo not given in full),inactive,
CC[C@H](C(=O)Nc1ccccc1N1CCCC1)c1ccccc1,inactive,
Nc1nc2c(cnn2CCCc2ccc(O)cc2)c2nc(-c3ccco3)nn12,inactive,
O=C(Nc1ccc(-c2ccc(Cl)c(Cl)c2)cc1)C1=C(O)c2ccccc2S(=O)(=O)N1,inactive,
CC(C)c1ccc(-c2cc(=O)c3ccccc3o2)cc1,inactive,
Nc1nc2c(nc(Br)n2[C@@H]2O[C@@H]3COP(=O)(O)O[C@H]3[C@H]2O)c(=O)[nH]1,inactive,
CC(=O)O[C@@H]1[C@@H](O)[C@H](O[C@@H]2[C@@H](O)[C@@H](O)[C@H](O[C@H]3[C@H](O[C@H]4[C@H](O[C@H]5CC[C@@]6(C)C(CC[C@]7(C)C6CC=C6[C@@H]8CC(C)(C)CC[C@]8(C(=O)O)CC[C@]67C)[C@]5(C)CO)O[C@H](CO)[C@@H](O)[C@@H]4O)OC[C@@H](O)[C@@H]3O)O[C@H]2C)OC[C@H]1O (stereo not given in full),,0.129% [at 11.5 µM] (inactive)
CC(C)Nc1nc(Nc2ccccc2)nc(-c2ccccc2)n1,inactive,
O=C(Nc1ccc2[nH]nc(-c3ccncc3)c2c1)[C@@H]1CCN(CC(=O)N2CCN(c3ccc(-c4ncccn4)cc3)CC2)C1,inactive,
O=C(O)c1cccc(-c2ccc(-c3cn(C(=O)N4CCCCC4Cc4ccccc4)nn3)cc2)c1 (stereo not given),inactive,
CN(C)Cc1ccc(-c2cnn3c(-c4cccc(NC(=O)c5cccc(C(F)(F)F)c5)c4)ccnc23)cc1,inactive,
O=C(NCCN1CCC(n2c(=O)[nH]c3ccccc32)CC1)c1ccc2ccccc2c1,inactive,
COc1ccccc1C(=O)Nc1cccc(NC(=O)c2cccc(C)c2)c1,inactive,
COc1ccc2nc(-c3cc(OC)c(OC)c(OC)c3)cc(C(=O)NCC(=O)Nc3ccc(C(C)=O)cc3)c2c1,inactive,
CN1CCN(C2=Nc3ccccc3Nc3ccc(Cl)cc32)CC1,inactive,
NCC1CCN(c2nccc(-c3ccc4ccccc4c3)n2)CC1,inactive,
